This is part of a sample that, as a whole, favours compounds with a hit. Of some 83,000 tested, about 20% had one in any assay.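 Interpretation: 100, growth as untreated; towards 0, rising growth inhibition; 0, no net growth; 0 to -100, cell death. Compounds scoring below 10 were considered active.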 Unmarked numbers belong to inactive results. The source made the active and inactive calls.
Key:
Test in all cases: NCI-60 one-dose screen, 48 h (100 = growth as untreated, 0 = no growth, -100 = all killed)
Settings in all cases: 10 µM unless noted
BT-549 breast = system: BT-549 breast
MDA-MB-435 melanoma = system: MDA-MB-435 melanoma
SW-620 colon = system: SW-620 colon
MCF7 breast = system: MCF7 breast
HCT-116 colon = system: HCT-116 colon
HCC-2998 colon = system: HCC-2998 colon
KM12 colon = system: KM12 colon

Compound | growth (BT-549 breast) | growth (MDA-MB-435 melanoma) | growth (SW-620 colon) | growth (MCF7 breast) | growth (HCT-116 colon) | growth (HCC-2998 colon) | growth (KM12 colon)
Cc1c(Cl)cccc1NC(=O)c1sc2nc3c(cc2c1N)COCC3 | 49.6% | -20% (active) | 22.8% | 16.4% | 19.7% | 65.1% | 31.8%
CC(C)Cc1cc(CNC(=O)C2[C@H]3CN(C(=O)c4ccccc4)C[C@@H]23)nn1-c1ccccc1 (some centres undefined) | 96.1% | 108% | 102% | 94.4% | 92% | 101% | 101%
C=C1C(=O)O[C@H]2[C@H]1CC/C(COC(=O)CCCCCCCC(=O)OC/C1=C/CC[C@@]3(C)O[C@H]3[C@H]3OC(=O)C(=C)[C@@H]3CC1)=C\CC[C@@]1(C)O[C@@H]21 | 25.2% | 29.9% | 7.61% (active) | 5.35% (active) | -43.6% (active) | 78.6% | 46.7%
CN(C)c1ccc(-c2ccc3[nH]c(=O)nc(-c4ccc(F)cc4)c3c2)cn1 | 40.6% | 2.63% (active) | 29.8% | 29.4% | 22.2% | 84.3% | 31.5%
O=C1c2ccccc2C(=O)c2c1oc1c2c(=O)[nH]c2ccccc21 | 73.9% | 83.7% | 89.2% | 48.8% | 55.5% | 103% | 66.2%
Nc1c(C(=O)Nc2cccc3ccccc23)sc2nc3c(cc12)CCCCC3 | 12.6% | -32.2% (active) | 24.3% | 17.7% | 8.52% (active) | 33.1% | 22.8%
NCCN1CCNCC1 | 130% | 105% | 103% | 96.6% | 105% | 94.3% | 109%
Nc1c(C(=O)Nc2ccccn2)sc2nc3c(cc12)C(=O)CCC3 | 53.5% | -42.9% (active) | 23.7% | 22% | 26.3% | 49.3% | 16.3%
[2H]c1cc2c(c([2H])c1F)/C(=C/c1[nH]c(C)c(C(=O)NCCN(CC)CC)c1C)C(=O)N2 | 67.6% | 34% | 25.7% | 38.5% | 34.1% | 69.7% | 1.85% (active)
C=C(C)[C@@H]1CC[C@]2(C(=O)O)CC[C@]3(C)[C@H](CC[C@@H]4[C@@]5(C)C[C@@H](CC#Cc6ccccc6)C(=O)C(C)(C)[C@@H]5CC[C@]43C)[C@@H]12 | 40.7% | 66.8% | 27.3% | 15.5% | 9.07% (active) | 29% | 27.9%
O=C1NCc2ccc3c(-c4cccc(Cl)c4)c[nH]c3c21 | 58.5% | -26.2% (active) | 20.7% | 17.5% | 14.2% | 25.3% | 19.1%
Cc1cc(C)nc(NS(=O)(=O)c2ccc(Nc3ccc4c5c(n(CCCN(C)C)c(=O)c4c3)-c3ccccc3C5=O)cc2)n1 | 91.8% | 98.8% | 54.2% | 30.6% | 56.4% | 73.6% | 71.6%
Cc1nnc(/N=C2\NC(=O)/C(=C/c3ccc(N(C)C)cc3)S2)s1 | 67.4% | 9.37% (active) | 66.9% | 53.4% | 54.6% | 85.5% | 46.1%
C=C1C(=O)O[C@H]2[C@H]1CC/C(COC(=O)Nc1nc3ccccc3[nH]1)=C\CC[C@@]1(C)O[C@@H]21 | 77.3% | 45.8% | 16.4% | 20.1% | 12% | 102% | 94.9%
COc1cc(C2=NN(C(C)=O)C(c3cccc(Nc4ccnc5cc(C(F)(F)F)ccc45)c3)C2)cc(OC)c1OC (centres undefined) | 46.2% | 56.6% | 66.1% | 37.9% | 48.4% | 72.2% | 64.8%
COc1ccc2[nH]c(-c3ccccc3)c(C=C(C#N)C#N)c2c1 | 4.38% (active) | -55.1% (active) | 25.1% | 17.1% | 23.5% | 49.3% | 18.6%
COc1cc(/C=C/C(=O)/C=C/c2cc3ccc(Cl)cc3[nH]c2=O)ccc1O | 97.5% | 36% | 29.7% | 57.8% | 2.1% (active) | 86.3% | 81.3%
Cc1cc(NC(=O)CNc2nc(Oc3ccc(F)cc3)nc(-c3ccc(F)cc3)n2)ccc1Cl | 100% | 105% | 101% | 94.8% | 82.1% | 102% | 103%
COc1ccc(/C=C/C(=O)/C=C(/C=C/c2ccc(OC)c(OC)c2)OB(F)F)cc1OC | 44.3% | 8.23% (active) | -21.8% (active) | 20.1% | -45.6% (active) | 102% | 36.1%
COc1ccc(C(=S)c2cc(OC)c(OC)c(OC)c2)cc1OC(=O)CCl | 12.1% | -8.11% (active) | 29.5% | 15% | 9.73% (active) | 31.2% | 13.9%
CC1=C(CCCOC(=O)NCCCl)C2=C(C)C3(CC3)[C@@](C)(O)C(=O)C2=C1 | 17.5% | 84.8% | 80.3% | 29.8% | 28.2% | 28.8% | 79.2%
CCOCc1cc(C(C)(C)C)ccc1O | 104% | 102% | 93.4% | 97.6% | 91.2% | 104% | 106%
CC(C)(C)c1nn(-c2ccccc2)c2c1COCN2Cc1ccc(Cl)cc1 | 122% | 100% | 82.9% | 80.1% | 62.8% | 51.9% | 86.4%
Nc1cc(N)nc(SCC(=O)O)n1 | 109% | 109% | 104% | 105% | 99.1% | 101% | 104%
C#CCN(CCCOc1ccc(Cl)cc1Cl)CCCSC(=O)CCCCCN1/C(=C\C=C2/CCCC(/C=C/C3=[N+](CCCCCC(=O)[O-])c4ccccc4C3(C)C)=C2Cl)C(C)(C)c2ccccc21 | -34.2% (active) | -60.1% (active) | 3.31% (active) | 6.92% (active) | 9.39% (active) | 40.3% | 6.88% (active)
c1ccc2nc(N3CCOCC3)c(N3CCCCC3)nc2c1 | 109% | 106% | 104% | 93.8% | 102% | 103% | 101%
COC1=CC2C=C(C3N(c4ccccc4)NC(=O)[C@@H]4CCCN34)C(=O)NC2C=C1 (some centres undefined) | 97.4% | 97% | 105% | 94.1% | 93.8% | 94.8% | 100%

From PubChem BioAssay (NCI)
